Out of some 5,500 compounds screened, about 2,000 (36%) were called active. Another 18% or so got no clear call; they are omitted. Cut-off read from the data, not from the text of the source: active = normalized growth mostly below about 0.91 (no sharp cut-off); inconclusive = no clear call, values can overlap the other calls; inactive = mostly above about 0.92. Some of the results follow.
Assay: chemical genetic growth profiling, strain panel (AID 1159580);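 note: tested at 20 µM; growth read once vehicle control cultures reached saturation at 30 °C; 1 = growth at the plate median or of vehicle wells; lower values mean less growth of the strain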
Conditions: S. cerevisiae deletion strains, growth OD

Measured: normalized growth

CC1C/C=C/C=C/C=C/C=C/C(O[C@@H]2O[C@H](C)[C@@H](O)[C@H](N)[C@@H]2O)CC2OC(O)(CC(O)CC3OC3/C=C/C(=O)O1)CC(O)C2C(=O)O (stereo not given in full)
active: locus YBR171W, strain sec66, active compounds read low 0.142 | locus YCL061C, strain MRC1, active compounds read low 0.802 | locus YCR088W, strain abp1, active compounds read low 0.126 | locus YER015W, strain faa2, active compounds read low 0.823 | locus YER155C, strain BEM2 (second series), active compounds read low 0.711 | locus YGL227W, strain vid30, active compounds read low 0.0655 | locus YKR026C, strain gcn3, active compounds read low 0.296 | locus YLR357W, strain rsc2, active compounds read low 0.427 | locus YMR125W, strain sto1, active compounds read low 0.0829 | locus YNL248C, strain rpa49, active compounds read low 0.544
inactive: locus YAL021C, strain ccr4, active compounds read low 1.02 | locus YAL026C, strain drs2, active compounds read low 0.94 | locus YAL030W, strain snc1, active compounds read low 1 | locus YBL061C, strain skt5, active compounds read low 1 | locus YBR009C, strain hhf1, active compounds read low 0.981 | locus YBR023C, strain chs3, active compounds read low 0.992 | locus YBR231C, strain swc5, active compounds read low 0.981 | locus YBR279W, strain paf1, active compounds read low 1 | locus YCL011C, strain gbp2, active compounds read low 0.989 | locus YCL016C, strain dcc1, active compounds read low 0.993 | locus YCL069W, strain vba3, active compounds read low 1.01 | locus YDL005C, strain med2, active compounds read low 0.993 | locus YDL040C, strain nat1, active compounds read low 0.993 | locus YDR001C, strain nth1, active compounds read low 1 | locus YDR069C, strain doa4, active compounds read low 0.983 | locus YDR137W, strain rgp1, active compounds read low 1.01 | locus YDR159W, strain sac3, active compounds read low 0.958 | locus YDR195W, strain ref2 0.945 | locus YDR297W, strain sur2, active compounds read low 1 | locus YDR334W, strain swr1, active compounds read low 0.999 | locus YDR335W, strain msn5, active compounds read low 0.985 | locus YDR392W, strain spt3, active compounds read low 0.848 | locus YEL003W, strain gim4, active compounds read low 0.991 | locus YEL037C, strain rad23, active compounds read low 0.992 | locus YEL061C, strain CIN8 (second series), active compounds read low 0.984 | locus YER016W, strain bim1, active compounds read low 0.978 | locus YER111C, strain swi4, active compounds read low 0.981 | locus YFR010W, strain ubp6, active compounds read low 0.982 | locus YGL167C, strain pmr1, active compounds read low 0.984 | locus YGL173C, strain kem1, active compounds read low 0.997 | locus YGL240W, strain doc1, active compounds read low 0.996 | locus YGL253W, strain hxk2, active compounds read low 0.973 | locus YHR013C, strain ard1, active compounds read low 0.957 | locus YHR027C, strain rpn1, active compounds read low 1 | locus YHR030C, strain SLT2, active compounds read low 0.972 | locus YHR079C, strain IRE1, active compounds read low 0.975 | locus YHR142W, strain chs7, active compounds read low 1.02 | locus YJL092W, strain hpr5, active compounds read low 0.964 | locus YJL095W, strain BCK1 (second series), active compounds read low 1 | locus YJL095W, strain BCK1, active compounds read low 1 | locus YJL115W, strain asf1, active compounds read low 1 | locus YJL129C, strain trk1, active compounds read low 0.949 | locus YJL154C, strain vps35, active compounds read low 0.995 | locus YJL164C, strain tpk1, active compounds read low 1.01 | locus YJL166W, strain qcr8, active compounds read low 0.992 | locus YJL187C, strain SWE1, active compounds read low 1 | locus YJR066W, strain TOR1, active compounds read low 0.943 | locus YKL160W, strain elf1, active compounds read low 1.04 | locus YKR091W, strain srl3, active compounds read low 0.999 | locus YLL001W, strain dnm1, active compounds read low 0.982 | locus YLL026W, active compounds read low 1 | locus YLL041C, strain sdh2, active compounds read low 0.998 | locus YLR027C, strain aat2, active compounds read low 1 | locus YLR113W, strain HOG1, active compounds read low 1.02 | locus YLR221C, strain rsa3, active compounds read low 1.02 | locus YLR258W, strain gsy2, active compounds read low 0.977 | locus YLR262C, strain YPT6 (second series), active compounds read low 1.01 | locus YLR320W, strain mms22, active compounds read low 1 | locus YLR342W, strain FKS1, active compounds read low 0.994 | locus YLR370C, strain arc18, active compounds read low 1.02 | locus YLR384C, strain iki3, active compounds read low 0.994 | locus YML120C, strain ndi1, active compounds read low 1.01 | locus YMR058W, strain fet3, active compounds read low 0.921 | locus YMR129W, active compounds read low 0.987 | locus YMR205C, strain PFK2, active compounds read low 0.985 | locus YMR231W, strain pep5, active compounds read low 0.997 | locus YNL071W, strain lat1, active compounds read low 1 | locus YNL183C, strain NPR1, active compounds read low 0.956 | locus YNL209W, strain ssb2, active compounds read low 0.999 | locus YNL322C, strain KRE1 (second series), active compounds read low 1 | locus YNR049C, strain mso1, active compounds read low 0.994 | locus YOR001W, strain rrp6, active compounds read low 1.01 | locus YOR070C, strain gyp1, active compounds read low 0.998 | locus YOR080W, strain dia2, active compounds read low 1 | locus YOR083W, strain WHI5, active compounds read low 1.03 | locus YOR106W, strain vam3, active compounds read low 1.03 | locus YOR231W, strain MKK1, active compounds read low 0.963 | locus YOR265W, strain rbl2, active compounds read low 0.999 | locus YOR270C, strain vph1, active compounds read low 0.948 | locus YOR290C, strain snf2, active compounds read low 0.953 | locus YPL051W, strain arl3, active compounds read low 1 | locus YPL078C, strain atp4, active compounds read low 1.02 | locus YPL106C, strain sse1, active compounds read low 1.01 | locus YPL240C, strain hsp82, active compounds read low 1 | locus YPL256C, strain CLN2, active compounds read low 0.991

From PubChem BioAssay AID1159580 (chemical genetic matrix, 2015)
